This excerpt belongs to a sample that is enriched for hits.
RGS12 GoLoco inh = qHTS Assay for Inhibitors of RGS12 GoLoco Motif Activity (Red Fluorophore). Gai1:RGS12 GoLoco peptide FP, rhodamine, 10 min. Potency, µM (series often up to 61.6 µM), actives largely listed as inhibitors. 0.44% of 230,000 active; active means well fitted inhibition curve with a large enough effect, not every such curve was filed as active; inactive means no such curve, though single readings can be large or run the other way; further: nearly all actives have a fitted effect of over 30% in size
Target sequence (P63096 whole entry, looked up): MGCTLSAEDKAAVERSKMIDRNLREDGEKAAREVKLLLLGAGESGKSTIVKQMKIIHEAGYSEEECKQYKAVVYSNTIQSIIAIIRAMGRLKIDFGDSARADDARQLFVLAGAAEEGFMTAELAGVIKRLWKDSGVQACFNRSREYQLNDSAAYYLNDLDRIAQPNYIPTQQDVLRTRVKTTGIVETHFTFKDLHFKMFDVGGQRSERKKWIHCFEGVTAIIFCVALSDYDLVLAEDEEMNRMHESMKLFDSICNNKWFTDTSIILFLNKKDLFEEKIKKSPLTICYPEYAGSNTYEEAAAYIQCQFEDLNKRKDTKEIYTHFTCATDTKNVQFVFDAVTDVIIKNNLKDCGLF
TR SRC2 fluor cs = Total Fluorescence Counterscreen for Inhibitors of the Interaction of Thyroid Hormone Receptor and Steroid Receptor Coregulator 2; TRb/SRC2 Texas Red total fluorescence interference; Potency, µM (highest dose often 106 µM); 0.29% of 280,000 active; AID 1479, 2009; active means well fitted curve in either direction with a large enough effect; inconclusive means small, poorly fitted or top-dose-only effect
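Human TRβ ligand-binding domain (0.6 uM) and Texas Red SRC2 peptide (20 nM) in Tris buffer with 1 uM T3 and 5% DMSO were incubated with pinned compound for 5 hr at ambient temperature. Total fluorescence was computed as S + 2P (555/632 nm).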
ERG-DNA inh = qHTS for Small Molecule Inhibitors of the ERG Ets/DNA interaction; Transcriptional regulator ERG (Homo sapiens), P11308; fluorescence polarization, His-ERG Ets domain / labelled DNA; Potency, µM (doses to about 76.9 µM), hits mostly inhibitors; 0.028% of 370,000 active; AID 624246, 2012; active means well fitted inhibition curve with a large enough effect in the polarisation, with a control signal flat; inconclusive means small, poorly fitted or top-dose-only effect, or effect the other way, or a change in a side signal; inactive means no such curve, though single readings can be large or run the other way; the % refers to the polarisation;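 further: polarization taken with two DNA probes labelled with fluorescein and Texas red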
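His-tagged ERG Ets domain (1 uM in the protein solution; 300mM KCl, 50mM Tris-HCl, 1mM EDTA, 1mM DTT, pH 7.5) received compound, then a probe mix of 5 nM fluorescein-DNA and 100nM Texas-615-DNA. Fluorescence polarization was read for both dyes.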
TRb-SRC2 inh = qHTS for Inhibitors of the Interaction of Thyroid Hormone Receptor and Steroid Receptor Coregulator 2. Thyroid hormone receptor beta (Homo sapiens), P10828. TRbeta-SRC2 peptide binding, fluorescence polarization; receptor liganded with 1 µM T3. Potency, µM (titrated, usually from 106 µM), most hits filed as inhibitors. 0.065% of 280,000 active. AID 1469, 2008; active means well fitted inhibition curve with a large enough effect; inconclusive means small, poorly fitted or top-dose-only effect, or effect the other way; further: nearly all actives have a fitted effect of over 50% in size
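Human TRb LBD (0.6 uM) plus Texas Red-labeled SRC2 peptide (20 nM), 1uM T3, 5% DMSO, 5 hr at ambient temperature. Decreased polarization (555/632 nm) flags inhibition; data normalized to free and bound peptide controls.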
Each line names hits and unclear results; the compound was inactive in the other large screens; ! = not active in a repeat; [ ] = another dose, or the depositor's remark.

CC(C)CCCC(C)C1CC(=O)C2=C3CCC4CC(O)CCC4(C)C3CCC21C (centres undefined)	none (no result: RGS12 GoLoco inh, ERG-DNA inh)
CSCC[C@H](NC(=O)[C@H](CC(C)C)NC(=O)[C@H](Cc1c[nH]c2ccccc12)NC(=O)[C@H](CCC(N)=O)NC(=O)[C@@H](NC(=O)[C@H](Cc1ccccc1)NC(=O)[C@H](CC(=O)O)NC(=O)[C@H](CCC(N)=O)NC(=O)[C@H](C)NC(=O)[C@H](CCCNC(=N)N)NC(=O)[C@H](CCCNC(=N)N)NC(=O)[C@H](CO)NC(=O)[C@H](CC(=O)O)NC(=O)[C@H](CC(C)C)NC(=O)[C@H](Cc1ccc(O)cc1)NC(=O)[C@H](CCCCN)NC(=O)[C@H](CO)NC(=O)[C@H](Cc1ccc(O)cc1)NC(=O)[C@H](CC(=O)O)NC(=O)[C@H](CO)NC(=O)[C@@H](NC(=O)[C@H](Cc1ccccc1)NC(=O)[C@@H](NC(=O)CNC(=O)[C@H](CCC(N)=O)NC(=O)[C@H](CO)NC(=O)[C@@H](N)Cc1cnc[nH]1)[C@@H](C)O)[C@@H](C)O)C(C)C)C(=O)N[C@@H](CC(N)=O)C(=O)N[C@H](C(=O)O)[C@@H](C)O	none (no result: RGS12 GoLoco inh, ERG-DNA inh)
O=C(O)CN(CC(=O)O)Cc1cc2c(-c3ccccc3C(=O)O)c3cc(CN(CC(=O)O)CC(=O)O)c(=O)cc-3oc2cc1O	TR SRC2 fluor cs 40µM[fluorescent], TRb-SRC2 inh 6.3µM (no result: ERG-DNA inh)
O=C(NCc1ccc(F)cc1)C1CCCN(c2ncnc3onc(-c4ccc(F)cc4)c23)C1 (centres undefined)	TR SRC2 fluor cs 16µM[quencher] (no result: RGS12 GoLoco inh)
O=C=NC1CCC(CC2CCC(N=C=O)CC2)CC1 (centres undefined)	none (no result: RGS12 GoLoco inh, ERG-DNA inh)
CN1CCC(=C2c3ccccc3C=Cc3ccccc32)CC1	none
C=C[C@H]1CN2CC[C@@H]1C[C@H]2[C@@H](O)c1ccnc2ccc(OC)cc12	none (no result: TR SRC2 fluor cs, ERG-DNA inh)
C=CC1=C(C)C2=NC1=CC1=NC(=CC3=NC(=CC4=NC(=C2)C(C)=C4CCC(=O)O)C(CCC(=O)O)=C3C)C(C=C)=C1C.[Zn]	RGS12 GoLoco inh 5.6µM, TR SRC2 fluor cs 28µM[fluorescent], TRb-SRC2 inh 13µM (no result: ERG-DNA inh)
Cc1ccc(S(=O)(=O)O[C@@H]2[C@H]([C@@H]3COC(C)(C)O3)O[C@H]3OC(C)(C)O[C@@H]32)cc1	none (no result: TR SRC2 fluor cs, ERG-DNA inh, TRb-SRC2 inh)
NC(=O)CN1C(=O)C2(SCC(=O)N2c2cccc(F)c2)c2ccccc21 (centres undefined)	none (no result: RGS12 GoLoco inh)
COc1ccc(N(C)C(=O)Cn2cnc3sc(C)c(S(=O)(=O)N4CCN(c5ncccn5)CC4)c3c2=O)cc1	none (no result: RGS12 GoLoco inh)
CC/C=C\CCOC(=O)c1ccccc1O	none (no result: RGS12 GoLoco inh, ERG-DNA inh)
Cc1c(C2=CCN(S(=O)(=O)c3ccc(Br)cc3)CC2)c2ccccc2n1C	TR SRC2 fluor cs 28µM[fluorescent], TRb-SRC2 inh inconclusive
Cc1ccc(-n2sc3ccccc3c2=O)cc1	RGS12 GoLoco inh 10µM
Cc1cc(N2CCOCC2)nc(N)n1	none
CCc1cccc(C)c1NC(=O)CN1C(=O)C2(SCC(=O)N2c2cccc(F)c2)c2ccccc21 (centres undefined)	TR SRC2 fluor cs 20µM[quencher] (no result: RGS12 GoLoco inh)
COC(=O)c1ccc(NC(=O)C(=O)NCCc2csc(-c3ccc(F)cc3)n2)cc1	TR SRC2 fluor cs 0.0004µM[quencher] (no result: RGS12 GoLoco inh)
Cc1ccc(Cl)cc1N1CCN(C(=O)C2CCN(S(=O)(=O)c3cccc4nonc34)CC2)CC1	TR SRC2 fluor cs 7.9µM[quencher] (no result: RGS12 GoLoco inh)
CC(=O)c1ccc(Nc2c3ccccc3cc3occc23)cc1	none (no result: RGS12 GoLoco inh, ERG-DNA inh)
CC(=O)Nc1c2c3c(cccc3n(C)c1=O)C(=O)c1ccccc1-2	none
CC(=O)OC1CC(OC(C)=O)[C@]2(C)C(CC(=O)[C@]3(C)C2CC[C@@]2(C)C(c4ccoc4)OC(=O)C4O[C@@]423)C1(C)C (some centres undefined)	RGS12 GoLoco inh 22µM (no result: ERG-DNA inh)
Cc1cccc(NC(=O)CN2C(=O)CCc3ccccc32)c1C	TR SRC2 fluor cs 11µM[quencher] (no result: RGS12 GoLoco inh)
CCCCCCCCCCCC[N+](C)(C)C	none (no result: RGS12 GoLoco inh, ERG-DNA inh)
CCC(=O)NC[C@H](Cc1ccc(OCCc2nc(-c3ccccc3)oc2C)cc1)N/C(C)=C\C(=O)c1ccc(C(F)(F)F)cc1	none (no result: RGS12 GoLoco inh, ERG-DNA inh)
O=C(O)[C@@H]1[C@@H]2C[C@H]([C@@H](Br)[C@H]2N2C(=O)CCC2=O)[C@@H]1C(=O)O	none (no result: TR SRC2 fluor cs, ERG-DNA inh, TRb-SRC2 inh)
CCS(=O)(=O)c1ccc(O)c(Nc2cc(C)nc(SC)n2)c1	TR SRC2 fluor cs 0.1µM[quencher] (no result: RGS12 GoLoco inh)
Cc1sc2ncn(CC(=O)N(C)c3cccc(C(F)(F)F)c3)c(=O)c2c1S(=O)(=O)N1CCN(c2ncccn2)CC1	TR SRC2 fluor cs 0.079µM[quencher] (no result: RGS12 GoLoco inh)
CN(C)/C=C1\C=C2C(=O)c3ccccc3N2C1=O	RGS12 GoLoco inh 13µM, ERG-DNA inh inconclusive
COc1cccc2c1C(=O)c1c(O)c3c(c(O)c1C2=O)C[C@](O)(C(=O)CO)C[C@@H]3O[C@H]1C[C@H](N)[C@@H](O)[C@H](C)O1	none (no result: ERG-DNA inh)
CCCCC(=Nc1ccc(N)cc1)C1=C(O)C(C(=O)OC)C(C)(C)CC1=O (centres undefined)	RGS12 GoLoco inh 25µM, TR SRC2 fluor cs inconclusive, ERG-DNA inh inconclusive, TRb-SRC2 inh inconclusive

Assay outcomes deposited in PubChem BioAssay by National Center for Advancing Translational Sciences (NCATS).
